# From PubChem
# KDM5B inh – blocks human KDM5B histone demethylase activity; Q9UGL1; KDM5B demethylase, FDH-coupled NADH fluorescence (FDH is formaldehyde dehydrogenase); Potency, µM (doses to about 57.7 µM), hits mostly inhibitors; hit rate 2.6% among 220,000; active = well fitted inhibition curve with a large enough effect; also: 0% is about no effect; nearly all actives have a fitted effect of over 70% in size
#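 Inhibition is measured as reduced NADH fluorescence generation from FDH coupling to formaldehyde release. Truncated KDM5BΔAP at 200 nM final acts on H3K4me3 peptide (12.5 µM in substrate mix) in pH 7.5 HEPES buffer with Tween-20, 30 min, room temperature.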
# The depositor's hits bear a star; i = inactive. Shown is part of a subset that was picked to be rich in hits. Potency is read from the fitted curve at half-maximal effect.
SMILES,KDM5B inh
COc1ccc(-c2nccc3c(=O)cc(N4CCN(C)CC4)oc23)cn1,32µM*
O=C(NC1CCN(c2cc(-c3ccc(F)cc3)[nH]n2)CC1)c1ccccc1Cl,i
CC1CCC2(CC1)NC(=O)N(CC(=O)Nc1ccccc1C(C)C)C2=O (centres undefined),i
CC1CCN(Cc2nc3c(Br)cc(Br)cc3c(=O)[nH]2)CC1,i
CCC(=O)N1CCN(c2nc3c(s2)CC(C(=O)NCc2ccc(C)o2)CC3)CC1 (centres undefined),25µM*
Cc1cn2nc(C(=O)Nc3ccc4c(c3)OCCO4)cc2c(N(C)Cc2ccccc2)n1,28µM*
Cc1nc2ccc(C(=O)NCCN(C(C)C)C(C)C)cc2nc1C,i
CN(C)Cc1ccc(-c2cc3c(ccn3Cc3cccnc3)c(C3=CCOCC3)n2)cc1,35µM*
COC[C@@H]1CN(C(=O)c2ccco2)C[C@H]1c1ccccn1,i
O=C(c1ccc(F)cc1)N1CCc2c([nH]c3ccccc23)C1c1ccc(Cl)cc1 (centres undefined),i
CCn1nc(C(=O)N2CCC(n3c(=O)[nH]c4ccccc43)CC2)c2ccccc2c1=O,i
CC(=O)c1ccc(NC(=O)c2onc(C)c2Cl)cc1,i
COc1ccc(C(=O)N[C@@H]2CN(c3ncccn3)C[C@H]2CN(C)C)cc1OC,28µM*
Cc1ccc(-c2cc(C(=O)N3CCC(Cc4nncn4C(C)C)CC3)c3ccccc3n2)cc1C,28µM*
O=C1NC2(CCN(Cc3ccsc3)C2)COc2ccccc21 (centres undefined),35µM*
CC1(C)CC(=O)C(CCS(=O)(=O)Oc2ccccc2)(CCS(=O)(=O)Oc2ccccc2)C(=O)C1,i
Cc1oc(-c2ccc(OC(C)C)cc2)nc1Cn1ccn2nc3c(c2c1=O)CCCC3,28µM*
O=C1Nc2cnccc2C2(CCN(C(=O)c3cccnc3)C2)O1 (centres undefined),i
CN(C)C[C@@H]1CN(S(C)(=O)=O)C[C@H]1NC(=O)c1cccc2[nH]ccc12,i
Cc1ccc2nc3n(c2c1)[C@@H](CNS(=O)(=O)c1ccccc1)COC3,i
O=C(NCCCN1CCOCC1)c1ccc(-c2ccc(N3CCCCCC3)nc2)cc1,25µM*
Cc1ncc2n1C(=O)N(C1CCN(Cc3ccc(C(F)(F)F)cc3)CC1)C2,i
CSc1ccc(NC(=O)C2CCCCC2)cc1,i
O=c1[nH]c(Nc2ccccc2)nc2nccc(-c3ccco3)c12,i
COc1ccccc1-c1nnc([C@H]2CCN(C(=O)c3ccccc3)C2)o1,i
SMILES,KDM5B inh
O=C(CCc1ccccc1)NC1CCN(c2nnc3ccccn23)CC1,25µM*
CCC(C)c1ccc(C(CC)NC(=S)NCc2ccc(F)cc2)cc1 (centres undefined),i
CCn1c(SCC(=O)Nc2c(C#N)cnn2-c2ccccc2)nnc1-c1cccs1,i
COc1ccc(NC(=O)NC(C(=O)N2CCc3ccccc32)C(C)C)cc1OC (centres undefined),i
CCOc1ccc(NC(=O)N2CCN(C)C3(CCC(=O)N(C)CC3)C2)cc1 (centres undefined),i
O=C(O)c1cc(Br)ccc1Cl,i
CC(C)(C)NC(=O)NC(=O)CSc1nc(-c2ccccc2)c(-c2ccccc2)o1,i
CC1CCN(C(=O)C2(CCO)CC23CCOCC3)CC1 (centres undefined),i
Cn1ccnc1CNC(=O)C[C@@H]1C[C@H]2O[C@H](CNC3CCNCC3)[C@@H](O)[C@H]2O1,i
CC1(C)CC(NC(=O)C2CCN(S(=O)(=O)c3ccc(C#N)cc3)CC2)CC(C)(C)N1,i
CC(=O)N1CCC(Nc2ncccc2-c2cc(-c3ccccc3)nc3c(C)noc23)CC1,20µM*
Cc1ccc(-c2nc(C(=O)NCc3ccc4c(c3)OCO4)no2)cc1,i
Cc1cnc(C2CC2)n1C1CCCN(S(=O)(=O)c2cccc(F)c2)C1 (centres undefined),i
COCc1nc2nc(-c3ccccc3)c(-c3ccc(OC)cc3)cc2n1C,32µM*
CCc1noc(-c2cccn3c(CNC(=O)CCc4ccc(OC)cc4)nnc23)n1,i
COc1cccc(NC(=O)c2cc3c(N4CCSCC4)nc(C)cn3n2)c1,28µM*
COCc1nc2nc(-c3ccccc3)c(-c3cccc(NC(C)=O)c3)cc2n1C,i
COc1ccc(OC(C)C(=O)NCc2nc(-c3cccc(C)c3)no2)cc1 (centres undefined),i
CC(CCc1ccccc1)NC(=O)c1ccc2nc(N3CCOCC3)sc2c1 (centres undefined),i
COc1ccccc1C(=O)Nc1cccc(C(=O)OCc2cc(=O)n3nc(C)sc3n2)c1,i
Cn1ccc2c(C(=O)NCCc3cnc[nH]3)nc(-c3cccc(CO)c3)cc21,i
O=C(Nc1cccc(F)c1)C1CCCN(c2nnc(-n3cccc3)s2)C1 (centres undefined),i
O=C(NC1CCN(c2cc(-c3ccccc3)[nH]n2)CC1)c1ccccc1,i
CC(C)(C)NC(=O)C1CCCN(S(=O)(=O)c2ccc(-n3cnnn3)cc2)C1 (centres undefined),i
CC(C)COc1cc(=O)n2c(c1C(=O)N(C)CCc1ccccn1)CCCCC2,i
SMILES,KDM5B inh
O=C1CCCC2=C1C(c1ccc(Cl)cc1Cl)C1=C(CCCC1=O)O2,i
Cc1cccc(C(=O)Nc2cccc(-c3nc4ccccc4o3)c2)c1,i
CCC(C)C(=O)Nc1c(C(=O)OC)n(CC2CCCO2)c2ncc(NC(C)CO)cc12 (centres undefined),28µM*
CC[C@@H]1[C@H](NC(=O)c2cccc(N3CCS(=O)(=O)CC3)c2)[C@@H]2CCO[C@H]12,22µM*
O=C(c1ccncc1)N1CCC2(CC1)CN(c1ncccn1)CC2CO (centres undefined),22µM*
CNC(=O)N1CCCCCCNC(=O)[C@@H]2C[C@@H](c3nc(-c4cccnc4)no3)C[C@@H]21,i
CCC(c1ccc(C(C)=O)cc1)C(CC)c1ccc(C(C)=O)cc1 (centres undefined),i
Cc1cc(C)n(C(C)CNC(=O)c2cccc(CCC(C)(C)O)c2)n1 (centres undefined),i
CC12CCC(=O)N1C(C(=O)Nc1cc(Cl)ccc1N1CCCC1)CS2 (centres undefined),i
CC(C)Cc1cc(CC2(NCc3ccccc3O)COC2)no1,i
O=C(c1ccc[nH]1)N1CCC(n2cc(-c3nc(-c4ccccc4)no3)nn2)CC1,i
O=C(c1cccnc1)N1C[C@@H]2OCC(=O)N(Cc3ccccn3)[C@@H]2C1,i
CN(C)c1ccc2ncc(Nc3ccc(Cl)cn3)n2n1,35µM*
O=C(NC1CCN(c2cc(-c3cccs3)[nH]n2)CC1)c1ccc(F)cc1F,i
Cc1ccccc1OCc1nc(C2CN(C(=O)c3ccc4nc[nH]c4c3)C2)no1,i
Cc1onc(-c2ccc(F)cc2F)c1C(=O)NCc1cccs1,i
CCc1noc(CN(CC)C(=O)c2cc(-c3ccccc3)nn2C)n1,i
Cc1noc(-c2ccc3c(c2)OCO3)c1C(=O)NCCc1cccc(Cl)c1,28µM*
COCC1CN(C(C)=O)CC12CCN(S(=O)(=O)C(C)C)CC2 (centres undefined),i
CC1CCC(C(C)C)C(OC(=O)COC(=O)c2c(F)cccc2Cl)C1 (centres undefined),i
Cc1cc2cc(NS(=O)(=O)c3cccs3)ccc2[nH]1,i
Cc1ccc2cc(C3(O)CCN(C(=O)[C@@H](N)Cc4cnc[nH]4)CC3)ccc2n1,i
COc1ccccc1-c1cc(C(=O)NCc2ccc(F)cc2)c2cnn(C)c2n1,89µM*
O=C(Cc1ccc(F)cc1)N1CCc2nc(C3CC3)nc(-c3ccc(Cl)cc3)c2C1,i
